Most compounds without a hit are left out; they make up all but 10% or so of the library.
NIH3T3 tox – NIH 3T3 cell cytotoxicity. Potency, µM (doses to about 96.7 µM), for the others: at the highest dose activity change, negative = cytotoxicity, hits mostly inhibitors. 4.3% of 94,000 active. NIH 3T3 viability, CellTiter-Glo ATP luminescence, 48-72 h. AID 1345082; also: nearly all actives have a fitted effect of over 55% in size
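Cytotoxicity was measured by CellTiter-Glo ATP luminescence after 48 or 72 h compound exposure at 37 °C. Mouse NIH 3T3 fibroblasts were seeded at 400 cells/well and dosed by 23 nL pin transfer.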
HEK293 tox – HEK 293 cell cytotoxicity; HEK 293 viability, ATP luminescence (CellTiter-Glo), 48-72 h; Potency, µM (doses to about 115 µM), inactives show at the top dose activity change, negative = cytotoxicity, usual class: inhibitors; 6.6% of 94,000 active; also: nearly all actives have a fitted effect of over 60% in size
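qHTS cytotoxicity; HEK 293, 250 cells/well; compound pinned; 48 or 72 hr, 37 degree Celsius, 5% CO2, 95% humidity; CellTiter-Glo, 10 min RT; luminescence (ATP).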
hNpr1 antagonist – human Npr1 receptor antagonism. 1.6% of 76,000 active. AID 1347048. Potency, µM (series often up to 46.3 µM), for inactives: top-dose activity change, negative = inhibition, hits mostly inhibitors. HEK293 hNpr1 GloSensor cGMP, ANP-stimulated luminescence; calls by dose curve; also: nearly all actives have a fitted effect of over 60% in size
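HEK293 cells stably expressing human Npr1 and cGMP GloSensor pGS-40F, loaded 2 h with 2% GloSensor reagent, given compound 30 min at room temperature. Luminescence read before and 20 min after 0.1 nM hNppA.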
GPT2 inh – blocks human glutamate pyruvate transaminase 2; 0.25% of 100,000 active; Potency, µM (doses to about 57.7 µM), for inactives: at the top dose activity change, negative = inhibition, most hits filed as inhibitors; Q8TD30; Recombinant GPT2, coupled pyruvate oxidase/HRP Amplex Red fluorescence; also: nearly all actives have a fitted effect of over 60% in size
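Fluorescence of coupled pyruvate oxidase/HRP/Amplex Red system (50uM Amplex, 30 min, dark) reports pyruvate formed by GPT2. Enzyme reaction: 10ng/uL GPT2, 2mM L-alanine, 250uM a-KG, 30 min room temperature, pH 7.5; 50uM AOA control.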
FLuc inh – blocks purified firefly luciferase enzyme activity | 2.5% of 76,000 active | purified P. pyralis luciferase, luminescence, biochemical | Potency, µM (titrated, usually from 115 µM), hits mostly inhibitors; also: nearly all actives have a fitted effect of over 65% in size
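Purified P. pyralis luciferase (10nM final) in 50mM Tris acetate pH 7.5, 10mM Mg acetate, 0.01% Tween-20, 0.05% BSA with 10uM D-luciferin and 10uM ATP. Compounds titrated qHTS. Luminescence imaged on CCD.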
The depositor's hits bear a star; i = inactive; ? = inconclusive; / = no result shown; [ ] = another dose, or the depositor's remark. Unless noted, calls follow the shape of the dose curve; as a rule, active = well fitted curve in the direction sought with a large enough effect; inconclusive = small, poorly fitted or top-dose-only effect, or another doubt; inactive = no such curve, though single readings can be large; an effect the other way counts as inactive or inconclusive. % is scaled to controls: 0 for no effect and ±100 for the full control effect; potency is read from the fitted curve at half-maximal effect.

SMILES | NIH3T3 tox | HEK293 tox | hNpr1 antagonist | GPT2 inh | FLuc inh
O=C(C1CCCC1)N1CC2(CCN(Cc3ccccn3)CC2)Cc2ccccc21 | ? | 100µM* | / | i | /
c1coc(CN2CCC(NC3CCCN(c4nc5ccccc5s4)C3)CC2)c1 (centres undefined) | ? | ? | 0.2% | i | i
Cc1[nH]cnc1CN1CCCC(C(=O)Nc2ccc(-c3cccc(F)c3)cc2)C1 (centres undefined) | ? | 25.1µM* | 6.0% | i | i
COc1ccc(-c2cc(C[C@H]3CNCC[C@H]3CC(=O)N3CCC(Cc4ccccc4)CC3)no2)cc1 | ? | ? | -0.3% | 1.6% | i
COc1cc(F)cc(-c2ncc3c(n2)OCCN(c2cccc(C(F)(F)F)c2)C3=O)c1 | ? | -14.5%[172 µM] | -9.4%[70.6 µM] | 1.9%[88.5 µM] | 3.16µM*
O=C1CCN(S(=O)(=O)c2ccccc2)CCCN(CC2CCCCC2)CCN1 | -17.0% | -22.1% | -11.8% | 1.4% | i
CN(Cc1cc(C(C)(C)C)n[nH]1)C(=O)c1ccccc1C1CCNC1 (centres undefined) | -10.3% | -2.2% | 3.1% | -6.9% | i
Cc1ncc2n1C(=O)N(C1CCN(Cc3ccc(OC(F)(F)F)cc3)CC1)C2 | ? | 14.1µM* | ? | i | i
CC1=C[C@@H](CNC(=O)NC(C)C)[C@H](C(C)C)C[C@H]1Cc1nnc(-c2ccccc2F)o1 | 31.6µM* | 79.4µM* | -18.8%[70.6 µM] | ? | i
COC(=O)[C@@H]1Cc2c([nH]c3ccccc23)[C@H]2C[C@@H](NCCc3cnc[nH]3)C[C@@H](c3cccc(Cl)c3)N21 | ? | 28.2µM* | 0.0% | -4.0% | i
O=C(N[C@H]1CCN2C(=O)c3cc(Br)ccc3NC(=O)[C@@H]2C1)c1ccco1 | 89.1µM* | ? | 2.4%[70.6 µM] | -4.6%[88.5 µM] | i
Cc1noc(C)c1-c1cc2c(cc(C)n2CCN(C)C)c(-c2ccsc2)n1 | ? | -4.8%[172 µM] | 3.6%[70.6 µM] | -1.0%[88.5 µM] | i
CC(C)C(=O)N1CCC2(CC1)OC(=O)N(Cc1ccccc1)C2(C)c1cccnc1 (centres undefined) | 20µM* | -17.3%[172 µM] | 2.3%[70.6 µM] | i | i
Cn1ccnc1CN1C(=O)CO[C@H](c2ccc(NC(=O)c3ccc(C(F)(F)F)cc3)cc2)[C@H]1CO | -25.2% | -25.7% | 13.6% | ? | 35.5µM*
COc1cc([C@H]2O[C@H](c3cc(OC)c4c(c3)OCO4)[C@H](C)[C@H]2C)cc(OC)c1OC | / | / | / | 0.9%[27.3 µM] | /
CCN(CC)C(=O)C[C@@H]1c2nc(NC(=O)N3CCOCC3)sc2C[C@@H]2[C@](C)(CO)[C@H](O)CC[C@]21C | -14.7% | -1.1% | 2.2% | 2.2% | i
COc1ccc(Nc2cnc3ccc(-c4ccccc4)nn23)cc1 | ? | 70.8µM* | -12.1%[70.6 µM] | i | ?
COc1cccc(CNC(=O)c2ccc3c(c2)CC(=O)N3Cc2ccccc2)c1 | ? | ? | -8.4% | ? | i
O=C(C1CCCC1)N1CC2(CCN(C3CCCCC3)CC2)Cc2ccccc21 | ? | ? | / | -3.5% | /
O=C(c1ccccc1)N1CCCC(n2cc(-c3nc(-c4ccccc4)no3)nn2)C1 (centres undefined) | ? | ? | 12.6µM* | i | ?
Cn1cc(CN2CCNc3cc(-c4ccccc4)ncc3C2)cn1 | -12.9%[138 µM] | ? | 3.2%[70.6 µM] | i | 44.7µM*
O=C(c1ccc(Cl)cc1)N1CCN(c2nccc(Nc3ccccc3F)n2)CC1 | ? | ? | / | 2.8% | /
Cn1ncc2c(C(=O)NCc3cccc(Cl)c3)cc(-c3ccc(F)cc3)nc21 | ? | 35.5µM* | / | i | /
COc1ccccc1Nc1ccnc(N2CCN(C(=O)C3CC3)CC2)n1 | ? | ? | / | 0.5% | /
Cc1cc(=O)n(CC(=O)NCc2ccccc2Br)c(N2CCc3ccccc3C2)n1 | ? | 39.8µM* | -5.7% | i | i
SMILES | NIH3T3 tox | HEK293 tox | hNpr1 antagonist | GPT2 inh | FLuc inh
CC(C)CNc1ccc2c(n1)C(C)(C(=O)NC1CCOCC1)CN(Cc1ccccc1)C2 (centres undefined) | ? | 79.4µM* | 1.7%[70.6 µM] | i | i
COCCN1CC(CNc2nc(CCN)nc3sc(C)c(C)c23)CC1=O (centres undefined) | i | -2.6% | 0.1% | -5.0% | i
COC[C@@H]1CNC[C@H]1c1nc(C)no1 | -6.8% | 89.1µM* | -4.4% | i | i
COc1ccc(C(=O)Nc2ccc3c(c2)CN(Cc2cccc(OC)c2OC)C(=O)CO3)cc1OC | -24.5% | ? | 2.9% | -0.6% | i
CC1(c2ccccc2)N(Cc2ncccn2)C(=O)OC12CCN(C(=O)Cc1ccc(Cl)cc1)CC2 (centres undefined) | ? | -11.7% | 7.5% | 1.2% | i
Cc1cc(OCCN(C)C)c(C)c2c1CC[C@@H]([C@H](C)C(=O)NCc1ccccc1)C2 | 56.2µM* | 50.1µM* | -7.3%[70.6 µM] | -28.5%[88.5 µM] | i
CCc1noc([C@@H]2CC(F)(F)CN2C(=O)c2coc(C)n2)n1 | -9.1% | -0.8% | -3.0% | i | i
Cc1cnc(C(=O)N2CCCC2c2nc(CCOc3ccc(F)cc3)no2)cn1 (centres undefined) | -23.7% | ? | -10.7% | i | i
O=C(C[C@@H]1CCNC[C@@H]1Cc1cc(COc2ccccc2)on1)N1CCN(c2ccc(F)cc2)CC1 | 25.1µM* | 22.4µM* | -15.9% | -8.7% | i
O=C(COc1ccccc1)Nc1ccc2c(c1)CN(CCc1ccc(F)cc1)C(=O)CO2 | ? | ? | 15.8µM* | i | ?
COc1cc2c(cc1-c1ccc(OC(F)(F)F)cc1)OCC(C)(C)CC2CO (centres undefined) | ? | 22.4µM* | / | -15.4%[27.3 µM] | /
Cc1noc(C)c1-c1cc2c(cc(C)n2CCN(C)C)c(Nc2ccncn2)n1 | 25.1µM* | 100µM* | -20.1%[70.6 µM] | -5.6%[88.5 µM] | i
O=C(c1ccc2c(c1)OCO2)N1CCCC(n2cc(-c3nc(C4CC4)no3)nn2)C1 (centres undefined) | ? | ? | -4.1% | 0.8% | i
CC(C)c1ccc(CN2CCC3(CC2)OC(=O)N(Cc2ncccn2)C3(C)c2ccccc2)cc1 (centres undefined) | ? | 39.8µM* | 0.1% | -2.6% | i
Cc1ccc(-c2ccc3ncn(Cc4ccccn4)c(=O)c3n2)c(C)c1 | 25.1µM* | -11.1%[172 µM] | -0.3%[70.6 µM] | 2.4%[88.5 µM] | i
Cc1cc(C(=O)N2CCCN(c3ccnc4ccnn34)CC2)ccc1Cl | ? | 44.7µM* | / | i | /
O=C(O)C[C@@H]1CCN(C(=O)c2ccc(F)cc2)C[C@@H]1CCN1CCN(c2cccc(C(F)(F)F)c2)CC1 | -26.0% | -18.7% | 3.2% | 5.0% | i
CCOc1ccc(C(=O)Nc2cccc(-c3nnc4n3CCCC4)c2)cc1 | ? | ? | -25.1% | i | 25.1µM*

Source: PubChem
